# Compounds without any hit were thinned out: in the full panel of roughly 83,000, 20% have a hit.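 The test compound was applied at a single concentration to cells in 96-well plates for 48 hours, and percent growth was recorded.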 Active and inactive are the calls of the source. How the source made its calls: active means growth percent below 10; inactive means the rest.
# System: HL-60(TB) leukemia
# Experiment: NCI-60 one-dose screen, 48 h (100 = growth as untreated, 0 = no growth, -100 = all killed)
# Details: 10 µM unless noted
row,SMILES,growth
1,COc1ccc(-n2nnc3c(sc4ccccc43)c2=O)cc1,94.6% (inactive)
2,CC1(C)CC(=O)c2c(ccc(C(=O)C[C@@H](N)CO)c2N)O1,35.7% (inactive)
3,C=C(C)[C@@H]1CC[C@]2(C(=O)O)CC[C@]3(C)[C@H](CC[C@@H]4[C@@]5(C)C[C@@H](CC#Cc6ccc(C(F)(F)F)cc6)[C@H](O)C(C)(C)[C@@H]5CC[C@]43C)[C@@H]12,7.01% (active)
4,O=C1C(=O)c2c(nc3ccc(C(F)(F)F)cn23)-c2ccccc21,-47% (active)
5,C#CC#CC#CC#CC#CC#CC#CC#CCC1OCC(COC(=O)O[C@@H](C(=O)O[C@H]2C[C@@]3(O)[C@@H](OC(=O)c4ccccc4)[C@@H]4[C@]5(OC(C)=O)CO[C@@H]5C[C@H](O)[C@@]4(C)C(=O)[C@H](OC(C)=O)C(=C2C)C3(C)C)[C@@H](NC(=O)c2ccccc2)c2ccccc2)O1 (stereo partly drawn),5.04% (active)
6,O=C(O)CC1=CCCCC1,95.5% (inactive)
7,O=C1COCCN1c1ccc(NCc2cn(Cc3cccc4ccccc34)c3ccccc23)cc1,96.4% (inactive)
8,CC(C)c1cccc(C#N)c1,112% (inactive)
9,CCOC(=O)C1(N)CCCCC1,110% (inactive)
10,C[PH+](c1nc2ccccc2nc1[PH+](C)C(C)(C)C)C(C)(C)C.C[PH+](c1nc2ccccc2nc1[PH+](C)C(C)(C)C)C(C)(C)C.[Au+].[Cl-] (stereo not drawn),12% (inactive)
11,O=c1c2cc(F)ccc2sc2c(NCCO)nc3ccccc3c12,91.9% (inactive)
12,COc1ccc(C(=O)C(Br)C(Br)C(=O)O)cc1 (stereo not drawn),103% (inactive)
13,N#Cc1c(Cl)nc(SCC2CO2)nc1-c1ccccc1 (stereo not drawn),105% (inactive)
14,Cn1c2ccccc2c2c3[nH][nH]c(=O)c3c3c4ccccc4[nH]c3c21,4.77% (active)
15,O=C1c2cccc(NCCN=Cc3cc(O)ccc3O)c2C(=O)c2c(NCCN=Cc3cc(O)ccc3O)cccc21,-72.5% (active)
16,COc1cccc(NC(=O)NCCNc2nccc(-c3c(-c4ccc(F)cc4)nc4sccn34)n2)c1,92.7% (inactive)
17,N#Cc1c(-c2ccc(F)cc2)nc(N/N=C/c2c[nH]c3ccccc23)nc1N1CCOCC1,2.62% (active)
18,COc1ccc2c(c1)C/C(=C\c1cc(-c3cc(OC)c(OC)c(OC)c3)n[nH]1)C2=O,79% (inactive)
19,O=C(c1nc2ccccc2[nH]1)C1C(c2ccc(F)cc2)C2CC3CCCCC3N2[C@@]12C(=O)Nc1ccc(Cl)cc12 (stereo partly drawn),33.2% (inactive)
20,CCC(CCC(C)C1CCC2C3CC=C4CC(O)CCC4(C)C3CCC12C)C(C)C (stereo not drawn) (tested in a mixture with another compound),82.5% (inactive)
21,COc1cc(Cl)ccc1C,107% (inactive)
22,[N-]=[N+]=NCc1ncc(-c2ccc(C(F)(F)F)cc2)c(NC2CCCCCC2)n1,43.4% [50 µM] (inactive)
23,COc1cc(C2CC(c3ccc(C)cc3)=NN2C=O)ccc1Oc1ccnc2cc(Cl)ccc12 (stereo not drawn),94.8% (inactive)

# — PubChem BioAssay (NCI)
